{"source": "the antibiotic and cytotoxicity screens of Wong et al. (2023)", "note": "About 1,500 (3.8%) of roughly 39,000 compounds were called active. Many of the other results were omitted from the sample, so actives are more common in it than they were."}
{"tested_on": "HSkMC (human skeletal muscle cells)", "experiment": "cytotoxicity call (relative viability < 0.9)", "details": "10 µM"}
{"molecule": "C=C(NC(=O)C(=C)NC(=O)c1csc(C2=N[C@@H]3c4csc(n4)[C@@H]4NC(=O)c5csc(n5)[C@H](C(C)(O)[C@@H](C)O)NC(=O)[C@H]5CSC(=N5)/C(=C/C)NC(=O)[C@H]([C@@H](C)O)NC(=O)c5csc(n5)[C@]3(CC2)NC(=O)[C@@H](C)NC(=O)C(=C)NC(=O)[C@@H](C)NC(=O)[C@@H]([C@H](C)CC)N[C@H]2C=Cc3c([C@@H](C)O)cc(nc3[C@@H]2O)C(=O)O[C@H]4C)n1)C(N)=O", "note": "(some centres not stated)", "cytotoxicity call": "inactive"}
{"molecule": "C[C@@H]1CCCCO[C@H](CN(C)Cc2ccc3c(c2)OCO3)[C@@H](C)CN([C@@H](C)CO)C(=O)c2cc(NC(=O)Nc3ccc(C(F)(F)F)cc3)ccc2O1", "cytotoxicity call": "active"}
{"molecule": "CCNC(=O)C[C@H]1CC[C@H](NC(=O)C2CCOCC2)[C@@H](CO)O1", "cytotoxicity call": "inactive"}
{"molecule": "C[C@@H]1CCCCO[C@@H](CN(C)Cc2ccc(Cl)c(Cl)c2)[C@@H](C)CN([C@H](C)CO)C(=O)c2cc(NC(=O)Nc3ccccc3)ccc2O1", "cytotoxicity call": "inactive"}
{"molecule": "C[C@H](CO)N1C[C@H](C)[C@H](CN(C)CC2CCOCC2)Oc2ncc(C#CCc3ccccc3)cc2C1=O", "cytotoxicity call": "inactive"}
{"molecule": "COc1ccc(NC(=O)Nc2ccc3c(c2)CC(=O)N([C@H](C)CO)C[C@@H](C)[C@H](CN(C)Cc2ccc(Oc4ccccc4)cc2)O3)cc1", "cytotoxicity call": "inactive"}
{"molecule": "CS(=O)(=O)O.Oc1ccc(C2CNCCc3c2cc(O)c(O)c3Cl)cc1", "note": "(configuration not stated)", "cytotoxicity call": "inactive"}
{"molecule": "COCC#Cc1ccc2c(c1)O[C@@H](CN(C)C(=O)C1CCOCC1)[C@H](C)CN([C@H](C)CO)S2(=O)=O", "cytotoxicity call": "inactive"}
{"molecule": "C[C@@H]1O[C@H](O)[C@@H](F)[C@H](O)[C@@H]1O", "cytotoxicity call": "inactive"}
{"molecule": "N=C1NC(=O)CS1", "cytotoxicity call": "inactive"}
{"molecule": "C[C@@H]1CCCCO[C@@H](CN(C)S(=O)(=O)c2cccs2)[C@H](C)CN([C@@H](C)CO)C(=O)c2cc(NC(=O)Nc3cccc4ccccc34)ccc2O1", "cytotoxicity call": "inactive"}
{"molecule": "CC(C)NC(=O)[C@@H](N)c1ccccc1", "cytotoxicity call": "inactive"}
{"molecule": "COc1ccc(S(=O)(=O)N(C)C[C@@H]2Oc3ccc(NC(=O)Nc4c(C)noc4C)cc3CC(=O)N([C@@H](C)CO)C[C@H]2C)cc1", "cytotoxicity call": "inactive"}
{"molecule": "C[C@@H]1CN([C@@H](C)CO)C(=O)c2cc(NS(=O)(=O)c3ccccc3)ccc2O[C@@H](C)CCCCO[C@@H]1CN(C)C(=O)Nc1ccc(C(F)(F)F)cc1", "cytotoxicity call": "active"}
{"molecule": "N[C@@H](CC(=O)Nc1ccc(Cl)cc1)C(=O)O", "cytotoxicity call": "inactive"}
{"molecule": "CC(C)NC(=O)Nc1ccc2c(c1)CC(=O)N([C@@H](C)CO)C[C@@H](C)[C@@H](CN(C)S(=O)(=O)c1ccc(Cl)cc1)O2", "cytotoxicity call": "inactive"}
{"molecule": "C[C@@H]1CN([C@@H](C)CO)C(=O)c2cc(NC(=O)Nc3ccc(F)cc3)ccc2O[C@H]1CN(C)Cc1ccc(-c2ccccc2)cc1", "cytotoxicity call": "active"}
{"molecule": "C[C@H](CO)N1C[C@H](C)[C@@H](CN(C)Cc2ccc(C(F)(F)F)cc2)Oc2ccc(NC(=O)Nc3ccccc3)cc2CC1=O", "cytotoxicity call": "inactive"}
{"molecule": "C[C@H]1CN([C@@H](C)CO)C(=O)c2cccc(NC(=O)Nc3ccc(C(F)(F)F)cc3)c2O[C@H]1CN(C)C(=O)Nc1ccc(C(F)(F)F)cc1", "cytotoxicity call": "inactive"}
{"molecule": "C[C@@H]1CN([C@H](C)CO)C(=O)c2cc(NC(=O)Nc3ccc4c(c3)OCO4)ccc2O[C@@H](C)CCCCO[C@@H]1CN(C)Cc1ccc2c(c1)OCO2", "cytotoxicity call": "inactive"}
{"molecule": "CC(C)(C)OC(=O)NCCOCCOCCOc1ccc(N(C(=O)CCl)[C@@H](C(=O)NCCc2ccccc2)c2cccs2)cc1Cl", "cytotoxicity call": "active"}
{"molecule": "N#CC(c1ccccc1)(c1ccccc1)c1ccccc1Cl", "cytotoxicity call": "inactive"}
{"molecule": "Cc1cccc(CN(C)C[C@@H]2Oc3ncc(-c4cccc(C(F)(F)F)c4)cc3C(=O)N([C@H](C)CO)C[C@@H]2C)c1", "cytotoxicity call": "inactive"}
{"molecule": "COCC(=O)N1C[C@@H](C)[C@@H](OC)CN(C)C(=O)c2ccc(NC(=O)c3ccc(OC)cc3)cc2OC[C@@H]1C", "cytotoxicity call": "inactive"}
{"molecule": "CO[C@H]1CN(C)C(=O)c2cc(NS(=O)(=O)CC(F)(F)F)ccc2OC[C@@H](C)N(Cc2ccccn2)C[C@H]1C", "cytotoxicity call": "inactive"}
{"molecule": "C[C@@H]1CCCCO[C@H](CN(C)S(=O)(=O)c2ccccc2)[C@H](C)CN([C@@H](C)CO)C(=O)c2cc(NC(=O)Nc3cccc4ccccc34)ccc2O1", "cytotoxicity call": "inactive"}
{"molecule": "C[C@@H]1CN([C@H](C)CO)C(=O)c2cc(NS(=O)(=O)c3ccc(Cl)cc3)ccc2O[C@@H](C)CCCCO[C@H]1CN(C)Cc1ccc(Cl)c(Cl)c1", "cytotoxicity call": "active"}
{"molecule": "Cc1ccc(C(=O)Nc2cccc(C(F)(F)F)c2)cc1Nc1nc(-c2cccnc2)nc2c1cnn2C", "cytotoxicity call": "inactive"}
{"molecule": "C[C@H]1CN([C@@H](C)CO)C(=O)c2cccc(NS(=O)(=O)c3ccc(F)cc3)c2O[C@@H]1CN(C)C(=O)Nc1cccc2ccccc12", "cytotoxicity call": "inactive"}
{"molecule": "CCO[C@H]1OC(C(=O)N2CCN(Cc3ccccc3)CC2)=C[C@@H](C)[C@@H]1CCCOC(=O)NCCCCCC(=O)NO", "cytotoxicity call": "inactive"}
{"molecule": "Cc1noc(C)c1S(=O)(=O)Nc1ccc2c(c1)CC(=O)N([C@@H](C)CO)C[C@H](C)[C@H](CN(C)S(C)(=O)=O)O2", "cytotoxicity call": "inactive"}
{"molecule": "[N-]=[N+]=N[C@]1(CO)O[C@@H](n2ccc(N)nc2=O)[C@H](O)[C@@H]1O", "cytotoxicity call": "inactive"}
{"molecule": "C[C@H](CO)N1C[C@H](C)[C@@H](CN(C)Cc2ccc(Oc3ccccc3)cc2)Oc2ccc(NS(=O)(=O)c3ccc(F)cc3)cc2CC1=O", "cytotoxicity call": "inactive"}
{"molecule": "Cc1ccc(F)c(S(=O)(=O)N2[C@@H]3CC[C@@H](C3)[C@H]2c2nc3cccc(OCc4ccc(F)cc4)c3[nH]2)c1", "cytotoxicity call": "inactive"}
{"molecule": "C[C@H](CO)N1C[C@H](C)[C@H](CN(C)Cc2ccc(Oc3ccccc3)cc2)Oc2c(NC(=O)c3ccc(-c4nccs4)cc3)cccc2C1=O", "cytotoxicity call": "active"}
{"molecule": "Cc1ccc(S(=O)(=O)Nc2ccc3c(c2)C(=O)N([C@H](C)CO)C[C@H](C)[C@H](CN(C)Cc2ccc(C(F)(F)F)cc2)OCCCC[C@H](C)O3)cc1", "cytotoxicity call": "active"}
{"molecule": "C[C@H]1CN([C@@H](C)CO)C(=O)c2cccc(NC(=O)Nc3ccccc3)c2O[C@@H]1CN(C)C(=O)Nc1ccc(C(F)(F)F)cc1", "cytotoxicity call": "inactive"}
{"molecule": "Cn1cc(CN2CCC(C(=O)N[C@@H](c3ccc(F)cc3)c3ccc4ccccc4n3)CC2)c2ccccc21", "cytotoxicity call": "active"}
{"molecule": "CCN1CCN(Cc2ccc(C(=O)Nc3ccc(C)c(Oc4ccc5c(c4)CC(=O)N5)c3)cc2C(F)(F)F)CC1", "cytotoxicity call": "active"}
{"molecule": "C[C@H]1CN([C@@H](C)CO)C(=O)Cc2cc(NC(=O)Nc3cccc4ccccc34)ccc2O[C@@H]1CN(C)Cc1ccc(-c2ccccc2)cc1", "cytotoxicity call": "active"}
{"molecule": "C[C@H](CO)N1C[C@H](C)[C@H](CN(C)S(=O)(=O)c2ccc(F)cc2)Oc2ncc(C#CCN(C)C)cc2C1=O", "cytotoxicity call": "inactive"}
{"molecule": "CC(C)NC(=O)Nc1ccc2c(c1)C(=O)N([C@H](C)CO)C[C@H](C)[C@H](CN(C)S(=O)(=O)c1cn(C)cn1)OCCCC[C@H](C)O2", "cytotoxicity call": "inactive"}
{"molecule": "CSCC[C@H](NC(=O)[C@H](Cc1c[nH]c2ccccc12)NC(=O)CNC(=O)[C@@H](NC(=O)[C@H](Cc1ccc(OS(=O)(=O)O)cc1)NC(=O)[C@H](CC(=O)O)NC(=O)[C@H](CCC(N)=O)NC(=O)[C@@H]1CCC(=O)N1)[C@@H](C)O)C(=O)N[C@@H](CC(=O)O)C(=O)N[C@@H](Cc1ccccc1)C(N)=O", "cytotoxicity call": "inactive"}
{"molecule": "C[C@H]1CN([C@@H](C)CO)C(=O)c2cccc(NC(=O)Nc3ccc4c(c3)OCO4)c2O[C@H]1CN(C)Cc1ccc(-c2ccccc2)cc1", "cytotoxicity call": "inactive"}
{"molecule": "C[C@@H]1CCCCO[C@@H](CN(C)S(=O)(=O)c2ccc(F)cc2)[C@@H](C)CN([C@@H](C)CO)C(=O)c2cc(NC(=O)NC3CCCCC3)ccc2O1", "cytotoxicity call": "inactive"}
{"molecule": "C[C@@H]1CN([C@@H](C)CO)C(=O)c2cc(NC(=O)CCCN(C)C)ccc2O[C@H]1CN(C)S(=O)(=O)c1ccc(Cl)cc1", "cytotoxicity call": "inactive"}
{"molecule": "CC(C)NC(=O)Nc1ccc2c(c1)C(=O)N([C@H](C)CO)C[C@H](C)[C@@H](CN(C)S(C)(=O)=O)OCCCC[C@@H](C)O2", "cytotoxicity call": "inactive"}
{"molecule": "C[C@@H]1CN([C@H](C)CO)C(=O)c2cc(NS(C)(=O)=O)ccc2O[C@@H]1CN(C)Cc1ccc(C(=O)O)cc1", "cytotoxicity call": "inactive"}
{"molecule": "C[C@@H]1CCCCO[C@H](CN(C)Cc2ccc(C(=O)O)cc2)[C@@H](C)CN([C@H](C)CO)C(=O)c2cc(NS(=O)(=O)c3ccc(Cl)cc3)ccc2O1", "cytotoxicity call": "inactive"}
{"molecule": "O=C1O[C@@H](c2ccccc2)[C@@H](c2ccccc2)N2[C@@H](c3ccc(O)cc3)[C@]3(C(=O)Nc4ccccc43)[C@@H](C(=O)NC[C@H](O)c3ccccc3)[C@H]12", "cytotoxicity call": "inactive"}
{"molecule": "COc1ccc(S(=O)(=O)N(C)C[C@@H]2OCCCC[C@H](C)Oc3ccc(NC(=O)CCC(F)(F)F)cc3C(=O)N([C@H](C)CO)C[C@H]2C)cc1", "cytotoxicity call": "inactive"}
{"molecule": "C=C(C)C(=O)N1CCC=CC1=O", "cytotoxicity call": "active"}
{"molecule": "Cc1cc(Oc2ccnc3cc(Cl)ccc23)ccc1Cl", "cytotoxicity call": "inactive"}
{"molecule": "C[C@H](CO)N1C[C@H](C)[C@H](CN(C)Cc2ccc(C(=O)O)cc2)Oc2ccc(NC(=O)CCN3CCOCC3)cc2C1=O", "cytotoxicity call": "inactive"}
{"molecule": "COc1ccc(S(=O)(=O)Nc2ccc3c(c2)C(=O)N([C@H](C)CO)C[C@@H](C)[C@@H](CN(C)Cc2ccc(Oc4ccccc4)cc2)O3)cc1", "cytotoxicity call": "inactive"}
{"molecule": "C[C@H]1CN([C@@H](C)CO)C(=O)c2cc(Br)cnc2O[C@H]1CN(C)Cc1ccccc1C(=O)O", "cytotoxicity call": "inactive"}
{"molecule": "C[C@@H]1CN([C@@H](C)CO)C(=O)Cc2cc(NC(=O)Nc3ccc(F)cc3)ccc2O[C@@H]1CN(C)Cc1ccc(C(F)(F)F)cc1", "cytotoxicity call": "active"}
{"molecule": "O=C(C[C@H]1C[C@H]2c3cc(NS(=O)(=O)c4ccc(F)cc4)ccc3O[C@H]2[C@H](CO)O1)NCc1ccc(Oc2ccccc2)cc1", "cytotoxicity call": "inactive"}
{"molecule": "O=C(c1ccc(Cl)cc1)c1coc2c1cc(O)c1ccccc12", "cytotoxicity call": "active"}
{"molecule": "C[C@@H]1CN([C@H](C)CO)C(=O)c2cc(Br)cnc2O[C@@H]1CN(C)S(=O)(=O)c1ccccc1", "cytotoxicity call": "inactive"}
